The target of the experiment is T1, FBXL12, Q9NXK8.
T1 chain: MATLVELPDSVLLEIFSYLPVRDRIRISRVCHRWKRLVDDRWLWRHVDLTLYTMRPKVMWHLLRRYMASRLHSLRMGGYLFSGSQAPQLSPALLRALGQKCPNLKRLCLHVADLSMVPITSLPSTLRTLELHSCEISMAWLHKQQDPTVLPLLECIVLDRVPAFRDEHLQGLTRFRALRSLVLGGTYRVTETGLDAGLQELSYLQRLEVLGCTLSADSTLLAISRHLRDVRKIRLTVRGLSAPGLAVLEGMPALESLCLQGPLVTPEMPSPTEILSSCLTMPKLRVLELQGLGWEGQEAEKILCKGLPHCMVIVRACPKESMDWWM
Kind of experiment: median log2 fold change of GCK-ALFA target abundance (FLAG IP / Myc IP barcode read proportion) (log2 ratio); each designed protein is fused to an ALFA-tag nanobody in HEK293 cells to bring the named protein to FLAG-tagged glucokinase (GCK); Myc marks an untargeted standard; higher = target protein stabilised (more abundant). As to conditions: target protein: 3xFLAG-MCP-GCK-ALFA reporter; HEK293 landing pad (RPLP). As for the experimental part:
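LABEL-seq trans screen in HEK293 landing-pad cells. Each de novo designed 100-aa effector handle, binding the indicated effector (E3 ligase, DUB or autophagy protein), is fused to a constant NbALFA target handle and induced with 2 ug/mL doxycycline. A FLAG-MCP-GCK-ALFA target and a Myc-MCP standard reporter were transfected, and after 48 h circRNA barcodes were recovered by anti-FLAG and anti-Myc IP and sequenced. The value is the median across barcodes (at least 3 per design) of log2(FLAG/Myc read-proportion ratio), with the two transfection replicates pooled. Negative values mean degradation and positive values mean stabilisation of the target.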

B1: FBXL12_hotspot_23_46 (protein)
chain: MRTLVIHLTEQSPEEMVKATYYATKLAYLAVKHGWEVVLRASDAVTAMAARIIAEEIERRTGKEVRVEAEERPETAEEAEELRPRFEEAVRKAIEEVEAE
With B1, the “median log2 fold change” value is -0.32.

B2: FBXL12_hotspot_186_40 (protein)
chain: MELRVRFSPDMSVAQRRAGADIAVAILEGLAERGEIEELVEAARSLLDSLEAARARIQDPEFAAVAAAALARIAAILEEAAKRYPENEEIKEALARVKAA
As for B2, the “median log2 fold change” value came out at 0.165.

B3: FBXL12_hotspot_28_54 (protein)
chain: MKIEVKVSGPKEQVAQRILELLEALKQLVEELKKEYKEVKEKDPEKLPEFEKELEEKLEKIKSIAESLVKQAKELGEEAYKKAKEKAEEVKKAIEELKKA
On to B3, for which the “median log2 fold change” value was -0.418.

B4: FBXL12_hotspot_186_29 (protein)
chain: SDLQVRVRLGDDLETTRSTLEYAVALAAALKARGLTASLRSLARSVRESAIARLRASDDPEIYEAIRAALEALAAVVADDPEARAIVEEALAEVERLRAE
Turning to B4, the “median log2 fold change” value is -0.229.

B5: FBXL12_hotspot_28_55 (protein)
chain: MKLEIRVRGPPEEVAKRILELVDAIVEVARQRKEELQRKVEEEGMPEEEARAELEENADRLLSALESLERNAESLPPELREEVLRRIREAREEIERIRKE
B5: the “median log2 fold change” value worked out at 0.147.

B6: FBXL12_hotspot_23_47 (protein)
chain: MRTLVLSTFGTAPEDREASLEYAARLIVAAGRHGWRVVVVLEDRSSLELAATIAAMAKLVVGAEVVVKTDAEEELRELMERNRERAAELVAAAEAALAAE
With B6, the “median log2 fold change” value was -0.0403.

B7: FBXL12_hotspot_186_41 (protein)
chain: MEVRVSVPADAPLEVVRSTMKYAVELAKELKERGELEALASLGKSLVKLRKELKKAGAPEEKLKAVDEAIKEVAKILEEALKEHPDNEELKKALEELKKA
As for B7, the “median log2 fold change” value turned out to be 0.34.

B8: FBXL12_hotspot_186_31 (protein)
chain: KDLQVRVRLGLDLETTRSTLRYAVALAEALKARGLTASLRSLARSLRESAIEVLKKTKDEEIYEAILEALEELAKVVADDPEALAIVKEAIEEVERLKEE
As for B8, the “median log2 fold change” value was -0.132.

B9: FBXL12_hotspot_186_28 (protein)
chain: SDLEVRVTLGEDLETTKSTLDYAVALAEALKARGLTGSLRSLARSFRESAIARLKKSDDPEIYDAILEAAEKLREVVADDPEAKAIIDEAIAEIKAIKAE
In the case of B9, the “median log2 fold change” value turned out to be 0.157.

B10: FBXL12_hotspot_23_50 (protein)
chain: MRELVLGIGGRPPEEQRAGALRAAELAAAFRPVADRIVVRLGPGVDGAVAAALRRVLEEDYGAEVLSETPEEAVPPEEVEALVAELRAAAEAAEARRRAA
Consider B10, for which the “median log2 fold change” value is 0.248.

B11: FBXL12_hotspot_186_32 (protein)
chain: MELRVSLSASMSVEQMRANAEIAVAIVEGLAERGLWEDLDAAARSLAASLRAAVERLQRPEAAAVAAEALERLAEIVARALEEHPENERLAATLAEIRAA
For the molecule B11, the “median log2 fold change” value worked out at 0.127.

B12: FBXL12_hotspot_28_52 (protein)
chain: MKVEVRVSGDPEQVAAQLLALLEAMTKIAKELAKELKKTKETDPSKVEEKRKEAEEAAEKIRSMVESILRQAESLSPEQQAQVRAAAEETFKALEELEKT
With B12, the “median log2 fold change” value was -0.0427.

B13: FBXL12_hotspot_186_27 (protein)
chain: QQLEFRVVTRLDPEITRSTLDTAIGLVESLLERGLIEQAKSAAEAILEEIERTLAESDDPEIHAILAESLRRLAEVLSRDPRLAPLLERARELLARIEAR
Regarding B13, the “median log2 fold change” value stood at 0.108.

B14: FBXL12_hotspot_23_49 (protein)
chain: MRTLRIHLVSRDPEQNRAAARYAAELATRAVLHGWRVVLSGDDRRTVAAAHAVARVVEEVTGKEVEVTEPLHPEEEPLAEELAEELRPVVEAAKAAELAA
B14: the “median log2 fold change” value is -0.0469.

B15: FBXL12_hotspot_28_53 (protein)
chain: MKRTVIVRGEPEQVGQQILALLEAITEQAKALKAQLEANKNGDPAVLAELKEKLAKLESILESLKEEAERIRPQLSPELQARIDAAIEAAEKALKAAKAV
As to B15, the “median log2 fold change” value was found to be 0.0582.

B16: FBXL12_hotspot_186_36 (protein)
chain: MELRVRFGPDDSVEQMRAGVDIAVAIVEGLAEAGRLEDFVEAARSLLDSLEANAARIKDPAHRAVFAEAVARLLEIAERVAKAYPENEDIKEVAERLKAA
In the case of B16, the “median log2 fold change” value is 0.111.

B17: FBXL12_hotspot_186_30 (protein)
chain: MDLEVRVGLGEDLETTKSTLDYAVALAEALAARGLTASLVSLARSVRESAIEVLKKTKDEEIYEAILEALKRMAEIVKDNPEALAIVEEAIKEVEKLKKE
On to B17, for which the “median log2 fold change” value is 0.1.

B18: FBXL12_hotspot_24_51 (protein)
chain: QTITLVVRADLDLDPRDSPEEKRARLRAAVEGFLGSVETGIALADLMAARGRGAVDREAFEAAAAALLAAAEALGEADLAARVRAARARFLAAADRLEAA
Take B18: the “median log2 fold change” value was 0.0803.

B19: FBXL12_hotspot_20_42 (protein)
chain: MLRLRVGVSEDVEANRGSLLRAAELVEAFADRLAAEFPELAEVIARLRETARRAREAAARLPGLSPEEARALVREMSEEIAEVVEEASRAAEAARARRAA
As for B19, the “median log2 fold change” value came out at 0.115.

B20: FBXL12_hotspot_186_37 (protein)
chain: MLLRVSFSPDDSPAQIQAGVDIAVAIVEGLAERGRLEDFVEAARSLLESLRANAARIKRPEAQAVFDAAVARLAEIAEEVAERYPENEEIKELLEELREA
For the molecule B20, the “median log2 fold change” value amounted to 0.172.

B21: FBXL12_hotspot_28_56 (protein)
chain: AKRTVIVKGPPEQRAELMLKLAKAILEKSKELYKELKKVKDKDEEKVKELLEKLEKLADLAKSLLENAKKTLPKEYEEVVKEIEKLTKEVEKILKEAKKL
For B21, the “median log2 fold change” value is -0.777.

B22: FBXL12_hotspot_186_35 (protein)
chain: MKLRISFAPTDSPEQIRAGVDIAVAIVAGLAAAGRLEDFVEAVRSLLESLQANRARIQRPEHHAVFDAAIERLAALAAEVAAAHPDNAEVAAALARLKAA
With B22, the “median log2 fold change” value worked out at 0.0482.

B23: FBXL12_hotspot_105_2 (protein)
chain: MARVRVGSTGPRALPLTVAGLAFAIYRGDEEEAERLRREAEALIAKRPAAEELRRLLEEAVALARALRAAAEAGDAAAAAAAAARLAAVIDELARLVEAE
For B23, the “median log2 fold change” value was -0.835.

B24: FBXL12_hotspot_186_26 (protein)
chain: MDLQIRVTLSPDLETARSGLEYAVGLLESLVERGLLESARSLVRSLIEAARKLVKETKDPEVRAAVIEALRRVAEILAKRPELEESRRLVEEAIKELEEE
Take B24: the “median log2 fold change” value was determined as 0.196.

B25: FBXL12_hotspot_186_39 (protein)
chain: MELRVRFSEDMSVEQMRAGLDIAVAILEGLAERGRIEDLVAAARSLLDSLEAGRARIKDPAFDEVVDDALRRIAAILERAAERYPDNEELRAALERVRAA
As for B25, the “median log2 fold change” value was 0.222.

B26: FBXL12_hotspot_186_38 (protein)
chain: MELRIRFSPTMSVEQMRAGAQIAVDILRELARRGRWEDLVEAARSLLESLRAARARIRDPEFAEVAAEALERVAAILEEAAKRHPDDEAIHAALEEVKAA
For B26, the “median log2 fold change” value is -0.00819.

B27: FBXL12_hotspot_20_43 (protein)
chain: MLLIRARLVGTREQMITTLRYAAAVVRALAERRRAANDATPEALALLEELARLYEEAAERLEAAPEEEWPAIRAATAAEQARLNERLEAELEAQERERAA
In the case of B27, the “median log2 fold change” value was -0.466.

B28: FBXL12_hotspot_23_48 (protein)
chain: MRTLVLSTRGVAPEDREAAARYAAEMIVAAGRAGWRVRVVLQDRESLELAALIAAMARLVTGAEVVVLTDAAEELERLMEERREEARRLVEEARARLDAE
For B28, the “median log2 fold change” value is -0.469.

B29: FBXL12_hotspot_186_33 (protein)
chain: MELRVSLSADMTPEQMRANAEIAVAIVAGLAERGRVEDLVAAARSLAASLRAAVARLQRPEVAAIAAEALARLAEIVAAAAARHPDNEDLRAALAELRAA
As for B29, the “median log2 fold change” value was found to be 0.143.

B30: FBXL12_hotspot_23_45 (protein)
chain: MRKLVITFAEAPDEEMVKATYYATKLALLAAEHGWEIVLRADNAVTGMAARIVAEAVEKRTGKKVEVIVKEDPSTKERAEKLAPKYEAAVEKAIAEVEAS
Turning to B30, the “median log2 fold change” value was -0.506.

B31: FBXL12_hotspot_186_34 (protein)
chain: MELKITLSEDMSVEQMEAGLKLAVEILQGLRDRELLDDLVAAARSLLKSLKENVARIKKPEFKEVAKKALEEVAKIVKEAAERFPEVEELKEVAKELEEA
For the molecule B31, the “median log2 fold change” value worked out at 0.294.

B32: FBXL12_hotspot_23_44 (protein)
chain: MRLLRISLVEKPPEELRAGALYQAEVAALAILEGWEVEIEAEHPEAVAAAHAIARALREVTGKEVKVSRPLKPEERPLAEELLPELIAAIRAAIAAHRAR
Consider B32, for which the “median log2 fold change” value was determined as 0.0454.

(Values after the supplement of paper PMC12632987.)
